# Nrf2 activator: qHTS of Nrf2 Activators | 410,000 compounds, 0.31% hits | AREc32 ARE-luciferase reporter (MCF7-derived line), luminescence, 24 h | Potency, µM (series often up to 46.1 µM), most hits filed as activators | AID 624171, 2012; further: nearly all actives have a fitted effect of over 65% in size
#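 ARE activation measured as luciferase luminescence (Steady-Glo, 30 min RT) in AREc32_Fluc cells after 24 hr compound exposure at 37 deg C, 5% CO2; cells seeded overnight at 1000/well in OPTI-MEM, 5% FBS.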
# GALK inh: qHTS Assay for Inhibitors of Human Galactokinase (GALK) | P51570 | Purified GALK, Kinase-Glo residual ATP luminescence | Potency, µM (highest dose often 57.5 µM), usual class: inhibitors | 270,000 compounds, 0.007% hits | AID 1868, 2009
#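 Compounds were pin-transferred into ATP buffer (35 uM final), then GALK plus galactose (5 nM, 100 uM final) was added. After 1 h at room temperature, Kinase-Glo Plus was added and luminescence read after 10 min.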
# Nrf2 block: Nrf2 qHTS screen for inhibitors; A549 ARE-Fluc reporter, luciferase luminescence, 18-24 h; Potency, µM (series often up to 46 µM), most hits filed as inhibitors; 360,000 compounds, 2.1% hits; AID 504444, 2011; further: nearly all actives have a fitted effect of over 60% in size
#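 Two sequential reads on A549 ARE_Fluc cells exposed to compound for 18-24 h: a CellTiter-Fluor fluorescence read for viability, then a luciferase luminescence read for Nrf2/ARE activity.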
# TrxR1 inh: qHTS Assay for Inhibitors of Mammalian Selenoprotein Thioredoxin Reductase 1 (TrxR1): qHTS. AID 588453, 2011. 390,000 compounds, 1% hits. Potency, µM (doses to about 114 µM), hits mostly inhibitors. recombinant rTrxR1, NADPH fluorescence consumption, selenite substrate. Thioredoxin reductase 1, cytoplasmic (Rattus norvegicus), O89049; further: nearly all actives have a fitted effect of over 65% in size
# Target sequence (O89049 whole entry, looked up): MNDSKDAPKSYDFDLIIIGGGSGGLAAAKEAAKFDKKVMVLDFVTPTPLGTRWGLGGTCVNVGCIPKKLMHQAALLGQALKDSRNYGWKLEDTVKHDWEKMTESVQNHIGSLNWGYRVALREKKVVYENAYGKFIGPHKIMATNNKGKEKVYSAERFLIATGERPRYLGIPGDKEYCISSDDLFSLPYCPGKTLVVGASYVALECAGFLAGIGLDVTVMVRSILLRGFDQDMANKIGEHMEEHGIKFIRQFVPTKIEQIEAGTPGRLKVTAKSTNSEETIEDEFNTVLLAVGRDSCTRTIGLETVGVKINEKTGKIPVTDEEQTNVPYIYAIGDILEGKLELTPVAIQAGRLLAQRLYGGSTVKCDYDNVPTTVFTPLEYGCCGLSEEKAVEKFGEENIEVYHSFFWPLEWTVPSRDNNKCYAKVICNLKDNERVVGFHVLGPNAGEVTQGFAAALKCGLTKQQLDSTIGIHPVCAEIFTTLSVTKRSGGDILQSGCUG
#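 Rat TrxR1 (90 nM in the dispensed reagent) was pre-reduced with 400 uM NADPH for 5 min at room temperature, then incubated with compound for 15 min. After 400 uM selenite was added, NADPH fluorescence (Ex 340/Em 450 nm) was followed for 8 min.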
# TrxR1 substrate: qHTS Assay for Substrates of Mammalian Selenoprotein Thioredoxin Reductase 1 (TrxR1): qHTS; Thioredoxin reductase 1, cytoplasmic (Rattus norvegicus), O89049; purified TrxR1 substrate turnover, NADPH consumption readout; Potency, µM (series often up to 114 µM); 390,000 compounds, 0.01% hits; AID 588456, 2011; further: nearly all actives have a fitted effect of over 50% in size
#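 Rat TrxR1, dispensed at 90 nM, was prereduced with 400 uM NADPH (final) for 5 min at ~22 deg C, then incubated with compound 15 min before 400 uM selenite. A first-read NADPH fluorescence drop versus no-compound background flagged substrates.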
# A549 viability: Nrf2 qHTS screen for inhibitors: counterscreen for cytotoxicity; Potency, µM (top dose mostly 46 µM), actives largely listed as inhibitors; 390,000 compounds, 0.16% hits; A549 ARE-Fluc cells, CellTiter-Fluor viability, 18-24 h
#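 A549 ARE_Fluc cells in 5% FBS OPTI-MEM were exposed to compounds in concentration-response for 18-24 h at 37 deg C. Viability was read by CellTiter-Fluor fluorescence (Ex 405/Em 525) after 30 min, before the luciferase read.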
# Hits are given with their value; n = inactive; u = inconclusive; x = no result shown; [ ] = remark or other dose. Rows were chosen to be rich in hits. Some 3% of all compounds tested hit in one or more screens of this group. The call rests on the fitted dose curve; in most records, active means well fitted curve in the direction sought with a large enough effect; inconclusive means small, poorly fitted or top-dose-only effect, or another doubt; inactive means no such curve, though single readings can be large; an effect the other way counts as inactive or inconclusive.
SMILES,Nrf2 activator,GALK inh,Nrf2 block,TrxR1 inh,TrxR1 substrate,A549 viability
Brc1ccc(-c2csc(/N=C/N3CCCC3)n2)cc1,n,n,11.6µM,n,n,n
Cc1nc([N+](=O)[O-])c(Br)n1CC(=O)c1ccc(F)cc1,n,n,n,2.5µM,n,n
O=C(N/N=C\c1ccc(CNS(=O)(=O)c2ccccc2)o1)C(=O)Nc1ccc(F)cc1,n[9.22 µM],n,n,n,n,n
CN1/C(=C\C=N\O)C(C)(C)c2ccccc21,n,n,n,n,n,n
O=C1ON=C(c2ccccc2)/C1=C/c1ccc(O)c(O)c1,n,u,n,u,n[2.29 µM],n
COc1cccc(C2c3c(ncn(-c4ccc(Br)cc4)c3=N)Oc3ccc4ccccc4c32)c1 (centres undefined),x,x,n,x,x,n
c1nc(NCCc2cnc[nH]2)c2cc(-c3ccc4c(c3)OCO4)ccc2n1,x,x,n,x,x,n
Nc1ccc(N2CCCCC2)cc1N1CCCCC1,n,n,x,u,n,n
COc1ccc(NC(=O)C(OC(=O)CNC(=O)c2ccccc2)c2ccccc2)cc1Cl (centres undefined),x,x,n,x,x,n
Cc1c(C(=O)c2no[n+]([O-])c2C(=O)c2cnn(C)c2C)cnn1C,n,n,n,1.3µM,n,n
CCCOC(=O)c1c(NC(=O)C2c3ccccc3Oc3ccccc32)sc2c1CCC(C)C2 (centres undefined),n,x,n,n,n,n
COCCn1c(C)cc(C(=O)COC(=O)c2[nH]c(C)c(C(C)=O)c2C)c1C,n,x,23.1µM,n,n,n
O=C(NCc1ccc2c(c1)OCO2)c1ccc2c(c1)N(Cc1ccc(F)cc1)C(=O)c1ccccc1S2=O (centres undefined),n,x,n,n,n,n
CC(C)CCN(Cc1ccco1)C(=O)c1cc2c(Cl)nc3ccccc3c2s1,n,x,n,n,n,n
Cc1ccc(C(=O)CSC2=C(C#N)C(c3ccco3)C3=C(CC(C)(C)CC3=O)N2)cc1 (centres undefined),n,n,16.4µM,n,n,u
COc1ccccc1NC(=O)N(Cc1nnc2n1CCCCC2)c1ccc(F)cc1,n,x,x,n,n,n
COc1ccccc1NC(=O)c1sc2nc(C)c(C(=O)Nc3ccc(C)cc3C)c(-c3cccs3)c2c1N,n,x,n,n,n,n
CCc1nc(SCC(=O)N2CCCc3ccccc32)c2oc3ccccc3c2n1,n,n,16.4µM,n,n,u
O=C(Nc1ccc(N2CCN(C(=O)c3ccco3)CC2)c(Cl)c1)c1cc2ccccc2o1,n,n,18.4µM,n,n,u
COc1cc(NC(=O)Cn2c(=O)n(CC(=O)NCCc3ccc(OC)c(OC)c3)c(=O)c3sccc32)cc(OC)c1,n,x,u,n,n,n
Cc1nc(Cl)sc1C(=O)Nc1ccccc1Cl,u,n,n,n,n,n
CNS(=O)(=O)c1cn(CC(=O)Nc2ccc(C)cc2C)cc1S(=O)(=O)NC,n,x,n,n,n,n
Cc1ccccc1C(=O)Nc1ccc(-c2nc3ccc(C(=O)c4ccccc4)cc3[nH]2)cc1,n,n,21µM,n,n,n
CCN(CC(=O)Nc1ccc(NC(C)=O)cc1)Cc1c(O)ccc2cc(Br)ccc12,n,n,n,6.3µM,n,n
COc1ccc(OC)c(-c2cc(C(=O)Nc3c(C)nn(Cc4ccccc4)c3C)no2)c1,n,n,15µM,n,n,n
SMILES,Nrf2 activator,GALK inh,Nrf2 block,TrxR1 inh,TrxR1 substrate,A549 viability
Cc1ccc(C(=O)Nc2ccc(S(=O)(=O)N3CCc4ccccc43)cc2)o1,n,n,21µM,n,n,n
CC(C)c1nc2ccc(C(=O)NCc3ccccc3Br)cc2o1,n,x,x,n,n,n
C=C1C(=O)O[C@H]2C[C@H]1[C@@H](OC(C)=O)C/C(C)=C/CC/C(C)=C\CC[C@]2(C)O,n,x,14.6µM,n,n,u
Nc1ccc(/C=C2\C=Cc3ccccc32)cc1,x,x,x,n[0.0914 µM],n,x
CC(=O)c1ccc(-c2cc([C@H]3[C@H]4C=CC[C@@H](C)[C@@H]4C(=O)N3Cc3ccccc3)ccc2F)cc1,n,n,20.6µM,n,n,n
Cc1nccc(-c2cccc(N/N=C(\C#N)C(=O)c3ccccc3)c2)n1,n,n,u,n,n,n
COc1cc(/C=C2\SC(=O)N(CC(=O)Nc3ccccc3F)C2=O)cc(Cl)c1O,n,n,u,n,n,n
O=C(NCCN1CCOCC1)c1ccc(=O)n(Cc2ccc(Cl)cc2)c1,n,n,n,n,n,n
Cc1cc(C)cc(NC(=O)CSc2ccc(-c3cccs3)nn2)c1,n,n,10.3µM,n,n,n
COc1ccc(CNc2ncnc3c2[nH]c2cc(OC)c(OC)cc23)cc1,n,n,n,n,n,n
O=C(Oc1ccc(N(C(=O)c2ccncc2)S(=O)(=O)c2ccc(F)cc2)cc1)c1ccncc1,n,n,n,35µM,u,n
O=C(CSc1n[nH]c(=O)n1C1CC1)Nc1ccccc1,n,n,n,n,n,n
Cc1ccc2occ(CC(=O)Nc3ccc(S(=O)(=O)N4CCCC(C)C4)cc3)c2c1 (centres undefined),n,x,21µM,n,n,n
CC1=NOC(=O)/C1=C/c1ccc(-c2ccc(Cl)cc2)o1,x,n,x,x,x,x
CC(C(=O)O)N1C(=O)/C(=C/C=C/c2ccco2)SC1=S (centres undefined),n,n,n,14.1µM,n,n
COCCN1C(=O)c2[nH]nc(-c3ccccc3O)c2C1c1ccc(OC)cc1 (centres undefined),n,n,n,n,n,n
COc1ccc(NC(=O)CSc2nnc(C)c3ccccc23)cc1,u,n,n,n,n,n
Cc1ccc(CNC(=O)c2cn(C3CCCCC3)c(=O)c3c2c2ccccc2n3C)o1,u,n,n,3.98µM,n,n
O=C(/C=C/c1cccc([N+](=O)[O-])c1)c1ccc([N+](=O)[O-])o1,n,x,u,1.1µM,n,u
CCCC(=O)NC(=S)Nc1ccc(S(=O)(=O)N2CCc3ccccc32)cc1,n,x,21µM,n,n,n
CC1=C(C)C(=O)N(c2ccccn2)C1=O,n,n,x,n,n,n
C/C(=N\NC(=O)c1ccc(CN(C)S(=O)(=O)c2ccc(C)cc2)cc1)c1ccc(OC(F)F)cc1,n,n,5.2µM,n,n,n
Cc1ccc(CN(C)C(=O)c2cc(S(=O)(=O)N3CCOCC3)ccc2F)o1,n,x,n,u,n,n
CC(=O)c1c(C)nn(CC(O)COc2ccc3c(c2)CCC3)c1C (centres undefined),n,n,9.2µM,n,n,n
CS(=O)(=O)c1ncc(Cl)c(C(=O)Nc2ccc3ccccc3c2)n1,n,n,n,12.6µM,n,u

# Screens from PubChem BioAssay.
